# Calls of active or inactive are those of the source. Unless noted, no rule for the calls is given here.
# Legend:
# [1] = system: XIP peptide (Xip251-270) binding; assay: small-molecule binders of XIP peptide, primary screen, biochemical, small-molecule microarray, fluorescence 635/667 nm, 0.1 µg/mL protein (AID 1182); conditions: fluorescent protein binding, 635 nm, higher = more signal, called active from +8 up or from −8 down
# XIP peptide (Xip251-270) = assay: small-molecule binders of XIP peptide, primary screen, biochemical, small-molecule microarray, fluorescence 635/667 nm, 0.5 µg/mL protein (AID 1183); conditions: small-molecule microarray binding, fluorescence 635 nm; higher = more signal
# [2] = Plasmodium falciparum growth inhibition, primary screen, strain 3D7, DAPI fluorescence, 100 nL (AID 1184);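 also: parasites grown inside human red blood cells in medium with human serum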; conditions: P. falciparum 3D7 growth, 3 d, higher = more signal
# [3] = target: Homeobox protein Hox-A13 (Mus musculus) (UniProt Q62424); assay: inhibitors of HoxA13-DNA binding, primary screen, biochemical, fluorescence polarization, labeled oligonucleotide (AID 1185); conditions: 15 min, higher = more signal, called active from +8 up or from −8 down
# Homeobox protein Hox-A13 (Mus musculus), sequence (Q62424 whole entry, looked up): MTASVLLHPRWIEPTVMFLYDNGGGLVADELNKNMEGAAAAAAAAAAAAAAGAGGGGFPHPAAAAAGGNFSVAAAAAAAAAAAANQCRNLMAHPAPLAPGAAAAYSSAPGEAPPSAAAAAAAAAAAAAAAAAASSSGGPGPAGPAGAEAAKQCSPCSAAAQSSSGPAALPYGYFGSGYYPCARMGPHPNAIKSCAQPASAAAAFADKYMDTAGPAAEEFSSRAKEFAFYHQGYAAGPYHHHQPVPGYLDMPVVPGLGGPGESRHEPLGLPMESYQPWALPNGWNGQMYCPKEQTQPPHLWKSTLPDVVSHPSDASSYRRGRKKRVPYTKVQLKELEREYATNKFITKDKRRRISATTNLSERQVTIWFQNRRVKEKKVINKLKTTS
# [4] = inhibitors of hydroxyurea-induced Chk1 phosphorylation, primary screen, imaging, HeLa, phospho-Chk1 antibody, percent positive cells (AID 1186); conditions: hydroxyurea-induced phospho-Chk1 immunofluorescence imaging, higher = more signal
# [5] = inhibitors of hydroxyurea-induced Chk1 phosphorylation, primary screen, imaging, HeLa, phospho-Chk1 nuclear intensity (AID 1187); conditions: hydroxyurea-induced phospho-Chk1 immunofluorescence imaging, higher = more signal
SMILES,composite z-score [1],composite z-score (XIP peptide (Xip251-270)),z-score [2],z-score [3],z-score [4],z-score [5]
COc1ccc(C#Cc2ccc3c(c2)[C@]2(C(=O)N3)[C@H](c3ccc(O)cc3)N3[C@H](c4ccccc4)[C@H](c4ccccc4)OC(=O)[C@H]3[C@@H]2C(=O)O)cc1,-0.101 (inactive),0.83,-1.23,-5.22 (inactive),-0.368 (inactive),-0.664 (inactive)
COC(=O)[C@@]1(Cc2ccc(OC)cc2)[C@H]2c3cc(C(=O)N(C)C)n(C[C@H](O)CO)c3C[C@H]2CN1C(=O)c1ccccc1,0.309 (inactive),-0.587,-1.74,-3.35 (inactive),0.708 (inactive),0.22 (inactive)
C=C(C)C1CCC(C(O)C2C=CC3C(=O)N(C)C(=O)C3N2N2CCCCC2)CC1 (stereo not drawn),0.763 (inactive),0.622,-0.122,-5.66 (inactive),0.692 (inactive),0.133 (inactive)
COC1OC[C@]2(C)[C@H]3C4=C(CN2C(=O)OC(C)(C)C)[C@H](C)C(CO)C(CO)C4CC[C@@H]13 (stereo partly drawn),1.48 (inactive),0.745,-0.892,-4.97 (inactive),0.495 (inactive),-0.0531 (inactive)
CCOC(=O)c1ccc(NC(=O)O[C@H]2[C@H](OC(=O)Nc3ccc4c(c3)OCO4)[C@@H](OC(=O)Nc3ccc4c(c3)OCO4)[C@@H](OC)O[C@@H]2CO)cc1,1.15 (inactive),0.894,-2.42,-8.16 (active),-0.301 (inactive),-0.0975 (inactive)
NCCCCCCNC(=O)[C@@H]1C[C@@H]2C(=O)N[C@@H](CCCCN)C(=O)N2[C@@H]1c1cccc(OCCO)c1,1.7 (inactive),0.832,0.139,-3.22 (inactive),-0.545 (inactive),-0.269 (inactive)
CCOC(=O)C1=CC[C@@H](c2ccc(OCc3ccccc3)c(OC)c2)N(S(=O)(=O)c2ccc(C)cc2)[C@H]1c1ccc(SC)cc1,0.56 (inactive),0.569,-2.05,1.81 (inactive),-0.387 (inactive),-0.768 (inactive)
O=C1O[C@H](c2ccccc2)[C@H](c2ccccc2)N2[C@H]1[C@@H](C(=O)N1CCN(c3ncccn3)CC1)[C@]1(C(=O)Nc3ccc(C#CC4(O)CCCCCC4)cc31)[C@H]2c1ccc(OCCO)cc1,2.51 (inactive),0.781,-2.13,0.271 (inactive),0.354 (inactive),0.527 (inactive)
COCCCNC(=O)[C@@]1(Cc2ccccc2CN=[N+]=[N-])N=C(c2ccc(OCCCO)cc2)O[C@H]1c1ccccc1,1.38 (inactive),0.789,-2.37,-6.47 (inactive),-0.371 (inactive),-0.349 (inactive)
CCOC(=O)C[C@H]1[C@H](OC(=O)Cc2ccc3c(c2)OCO3)[C@@H](NC(=O)Cc2ccc(OC)cc2)c2cc(OCCCO)ccc2N1C(=O)c1ccc2ccccc2n1,-0.16 (inactive),0.0481,-0.919,-3.37 (inactive),-0.996 (inactive),-0.347 (inactive)
CC(C)C(CO)N1C(=O)[C@@H]2C3C(=O)OCCC/C=C\[C@H]3OC23C=CCN(C(C)(C)C)C(=O)[C@@H]13 (stereo partly drawn),-0.68 (inactive),-0.201,1.16,-5.07 (inactive),0.0464 (inactive),-0.0642 (inactive)
CN1C(=O)C2C=CC(C(O)C#Cc3ccccc3)N(Nc3ccccc3)C2C1=O (stereo not drawn),0.783 (inactive),0.794,-0.351,-4.25 (inactive),-0.0435 (inactive),0.113 (inactive)
C=C(C)c1cc2c(c(CCCCCC)n1)[Si](C(C)C)(C(C)C)OC2,-0.525 (inactive),-0.115,-0.631,-1.76 (inactive),0.213 (inactive),1.53 (inactive)
C[N+](C)(C)CCCCCCNC(=O)[C@H]1C[C@H]2C(=O)N[C@@H](Cc3ccccc3)C(=O)N2[C@H]1c1ccc(O)cc1,0.901 (inactive),0.5,0.0933,-3.23 (inactive),0.141 (inactive),0.14 (inactive)
CCCCO[C@H]1C[C@H]2C(I)=C[C@@H]1C(=O)[C@]21CO1,-0.178 (inactive),0.08,1.06,-1.07 (inactive),0.187 (inactive),-0.0533 (inactive)
COc1cc(CO)cc(I)c1O[C@H]1C=C(C(=O)NCCO)C[C@@H](NCc2ccc(F)cc2)[C@@H]1O,-0.35 (inactive),0.728,-3.1,-7.05 (inactive),-0.926 (inactive),-2.03 (inactive)
COCCOC(=O)N1C(=O)[C@@]2(c3ccccc31)[C@H](C(=O)N1CCN(c3ncccn3)CC1)[C@H]1C(=O)O[C@H](c3ccccc3)[C@H](c3ccccc3)N1[C@@H]2c1ccc(O)cc1,0.43 (inactive),0.854,-1.55,-0.883 (inactive),0.172 (inactive),0.371 (inactive)

SMILES,composite z-score [1],composite z-score (XIP peptide (Xip251-270)),z-score [2],z-score [3],z-score [4],z-score [5]
Cc1ccccc1C(O)C1C=CC2C(=O)N(C)C(=O)C2N1N(c1ccccc1)c1ccccc1 (stereo not drawn),-0.0728 (inactive),0.649,0.548,-1.17 (inactive),-0.274 (inactive),-0.168 (inactive)
[N-]=[N+]=NCc1ccccc1[C@H]1OC(c2ccc(OCCCO)cc2)=N[C@@]1(CCS(=O)(=O)c1ccccc1)C(=O)NCC(O)CO (stereo partly drawn),1.2 (inactive),0.781,-2.41,-2.82 (inactive),-0.0433 (inactive),0.0231 (inactive)
COCCOC(=O)N1C(=O)[C@@]2(c3cc(C#CCC(C(=O)OC)C(=O)OC)ccc31)[C@H](C(=O)N1CCc3cc(OC)c(OC)cc3C1)[C@H]1C(=O)O[C@H](c3ccccc3)[C@H](c3ccccc3)N1[C@@H]2c1ccc(OCCO)cc1,0.655 (inactive),0.749,-2.1,3.49 (inactive),-0.0997 (inactive),0.159 (inactive)
O=C1O[C@H](c2ccccc2)[C@H](c2ccccc2)N2[C@H]1[C@@H](C(=O)NC[C@H](O)c1ccccc1)[C@]1(C(=O)Nc3ccc(C#CCCO)cc31)[C@H]2c1ccc(OCCO)cc1,1.14 (inactive),0.829,-0.685,-3.46 (inactive),-0.434 (inactive),-0.821 (inactive)
NC(=O)NCC#Cc1ccc2c(c1)[C@]1(C(=O)N2)[C@H](C(=O)NC[C@H](O)c2ccccc2)[C@H]2C(=O)O[C@H](c3ccccc3)[C@H](c3ccccc3)N2[C@@H]1c1ccc(OCCO)cc1,0.869 (inactive),0.528,-0.0803,-2.75 (inactive),0.179 (inactive),0.446 (inactive)
CN(C)C(=O)C1N=C(c2ccc(OCCCO)cc2)N(c2ccccc2)O1 (stereo not drawn),0.94 (inactive),0.62,0.639,-1.46 (inactive),-0.823 (inactive),-0.846 (inactive)
COCC1=C2[C@@H](CCc3ccccc3)OB(O)C[C@@H]2[C@@H]2C(=O)C=CC(=O)[C@@H]2C1,0.796 (inactive),-0.154,-1.28,-6.27 (inactive),0.162 (inactive),0.398 (inactive)
C=CCNC(=O)[C@@H]1[C@H]2C(=O)O[C@H](c3ccccc3)[C@H](c3ccccc3)N2[C@H](c2ccc(O)cc2)[C@@]12C(=O)N(C(=O)OCCOC)c1ccc(C#CC3(O)CCCCCC3)cc12,0.0275 (inactive),0.557,0.359,0.16 (inactive),-0.209 (inactive),-0.468 (inactive)
CCOC(=O)C[C@H]1[C@H](OC(=O)c2ccccc2-c2ccccc2)[C@@H](NC(=O)c2ccc(-c3ccccc3)cc2)c2cc(OCCCO)ccc2N1C(=O)c1ccc2ccccc2n1,-0.07 (inactive),0.421,-0.557,-1.48 (inactive),-0.145 (inactive),-0.0265 (inactive)
[N-]=[N+]=NCc1ccccc1C[C@]1(C(N)=O)N=C(c2ccc(OCCCO)cc2)O[C@H]1c1ccccc1,0.594 (inactive),0.692,-1.42,-6.49 (inactive),0.0449 (inactive),0.43 (inactive)
C=CCC(OC(C)=O)[C@@H]1[C@@H](N(Cc2cc3ccccc3o2)C(=O)Cc2ccc(F)cc2)c2cc(OCCCO)ccc2N1C(=O)c1ccc2ccccc2c1 (stereo partly drawn),-0.231 (inactive),-0.271,1.15,-1.95 (inactive),0.608 (inactive),0.308 (inactive)
COc1ccc([Si](C)(C)[C@H]2[C@H](CCn3cc([C@H](O)c4ccccc4)nn3)O[C@@]3(C(=O)N(Cc4ccc(N5C(=O)c6cccc7cccc5c67)cc4)c4ccccc43)[C@@H]2C)cc1,0.784 (inactive),0.199,-1.59,-0.717 (inactive),-0.283 (inactive),-0.162 (inactive)
CCCC[C@@H]1C[C@H]1[C@@H](NC(=O)Cc1ccccc1)c1ccc(-c2ccccc2)cc1,0.33 (inactive),-0.135,-0.456,-0.559 (inactive),-0.584 (inactive),-0.541 (inactive)
COc1ccc([Si](C)(C)[C@@H]2[C@@H](CC(=O)N(CCO)Cc3ccccc3)O[C@]3(C(=O)N(Cc4cccc(N5CCOC5=O)c4)c4ccccc43)[C@H]2C)cc1,1.18 (inactive),0.799,-2.16,-2.52 (inactive),0.437 (inactive),-0.0407 (inactive)
O=C(CS)NCCCCCCNC(=O)[C@H]1C[C@H]2C(=O)N[C@@H](Cc3ccccc3)C(=O)N2[C@H]1c1ccc(O)cc1,0.398 (inactive),0.849,-0.0607,-1.23 (inactive),-0.836 (inactive),-0.555 (inactive)
O=C1OCCC/C=C\[C@H]2OC34C=CCN(CCN5CCOCC5)C(=O)[C@H]3N(CCCCCCO)C(=O)[C@@H]4C12 (stereo partly drawn),3.43 (inactive),0.299,-0.282,-6.22 (inactive),-0.039 (inactive),0.587 (inactive)

# — PubChem BioAssay
